Our source for the growth values is PubChem BioAssay (NCI).

What all share (test): NCI-60 one-dose screen, 48 h (100 = growth as untreated, 0 = no growth, -100 = all killed)
The subject of assay [1] is HCT-15 colon. To be noted: 10 µM unless noted.
The test system of assay [2] is HT29 colon. The note with it: 10 µM unless noted.
The subject of assay [3] is SNB-19 CNS. The note with it: 10 µM unless noted.
Assay [4] deals with U251 CNS. To be noted: 10 µM unless noted.
Assay [5] concerns PC-3 prostate. The note with it: 10 µM unless noted.
The subject of assay [6] is SK-MEL-5 melanoma. The note with it: 10 µM unless noted.
For assay [7], the system named is UACC-62 melanoma. To be noted: 10 µM unless noted.
In assay [8] the test system is LOX IMVI melanoma. The note with it: 10 µM.
Assay [9] relates to SK-MEL-28 melanoma. To be noted: 10 µM unless noted.
Assay [10] has as its system SK-MEL-2 melanoma. The note with it: 10 µM unless noted.
The subject of assay [11] is EKVX NSCLC. To be noted: 10 µM unless noted.
Assay [12] has as its system SN12C renal. The note with it: 10 µM unless noted.
Assay [13] deals with UO-31 renal. The note with it: 10 µM unless noted.
The test system of assay [14] is TK-10 renal. To be noted: 10 µM unless noted.
Assay [15] relates to ACHN renal. The note with it: 10 µM unless noted.
The subject of assay [16] is CAKI-1 renal. To be noted: 10 µM unless noted.
In assay [17] the test system is A498 renal. The note with it: 10 µM unless noted.
Assay [18] relates to CCRF-CEM leukemia. The note with it: 10 µM unless noted.
Assay [19] concerns MOLT-4 leukemia. To be noted: 10 µM unless noted.
Assay [20] has as its system SNB-75 CNS. The note with it: 10 µM unless noted.

About 83,000 compounds went through this panel and 20% of them were active in at least one assay; those are over-represented in the sample as a whole.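 96-well plates, one dose, 48 hours. Percent growth reported; active if below 10.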 Values without a mark were called inactive. Activity calls are given as the source filed them.

In the case of `Cc1ccccc1[C@H]1C(C(=O)c2ccc(Cl)cc2)C2(N[C@@H]1c1ccccc1)C(=O)Nc1ccc(Br)cc12` (stereo partly specified), the growth was 7.15% (active) in assay [1]; -58.6% (active) in assay [2]; 38.4% in assay [3]; -3.71% (active) in [4]; -4.58% (active) in assay [5]; 35.3% in assay [6]. For the same molecule, the growth in assay [7] is 11.2%; in assay [8], -95.3% (active); in assay [9], 41%; in assay [10], -11.2% (active); in assay [11] it was 26.4%; in assay [12], -82.1% (active). In addition, the growth is 14.1% in assay [13]; 41.6% in assay [14]; 7.11% (active) in assay [15]; 23% in assay [16]; 44.3% in assay [17]; 5.11% (active) in assay [18]. For the same molecule, in [19], the growth is -2.55% (active).
With `CCCCCCCCc1ccc(C(=O)Nc2cccc(P(=O)(O)O)c2)cc1`, the growth in assay [1] was 100%; in [2] it was 114%; in assay [20], 99.9%; in assay [4], 108%; in assay [5], 92.9%; in assay [6], 97.7%. Also, the growth in assay [7] was 91.8%; in assay [8], 103%; in assay [9], 107%; in [10], 106%; in [11] it was 103%; in assay [13] it was 97.5%. For the same molecule, the growth is 110% in assay [15]; 93.6% in assay [16]; 105% in assay [17]; 79.6% in assay [18]; 98.6% in [19].
With `O=C(Cn1c(/C=C/c2ccccc2)nc2ccccc2c1=O)Nc1ccccc1`, the growth in assay [1] is 76.6%; in assay [2], 98.5%; in assay [3], 67.8%; in [4], 35.8%; in [5] it was 76.1%; in assay [6], 97.3%. The growth in assay [7] was 90.1%; in assay [8] it was 43.2%; in assay [9], 111%; in assay [10], 94.7%; in assay [11] it was 124%; in assay [12] it was 31%. Further, the growth was 24.7% in [13]; 75.6% in assay [14]; 1.89% (active) in assay [15]; 8.48% (active) in assay [16]; -29.9% (active) in [17]; 71.4% in assay [18]. Besides, in [19], the growth was 73%.
Take `CC(C)CSc1nc(NCCc2c[nH]c3ccccc23)c(C#N)c(-c2ccc(F)cc2)n1`: the growth was 19.6% in assay [1]; 5.49% (active) in [2]; 61.1% in [20]; 21.1% in assay [4]; 26.2% in assay [5]; 17.3% in assay [6]. The growth is 60.6% in assay [7]; 12.4% in [8]; 79.1% in assay [9]; 78.9% in assay [10]; 45.9% in assay [11]; 70.3% in assay [13]. Besides, the growth was 59.6% in assay [15]; 49.2% in [16]; 92.8% in [17]; 22.1% in assay [18]; 27.9% in [19].
On to `C=C1CC[C@@H]2[C@]3(C)COC(c4cn[nH]c4-c4ccc(F)cc4)O[C@@H]3CC[C@@]2(C)[C@@H]1C/C=C1/C(=O)OCC1O` (stereo partly specified), for which the growth in assay [1] was -56.8% (active); in assay [2], -2.38% (active); in assay [3], 21.6%; in assay [4], -83.2% (active); in [5], 8.84% (active); in assay [6], -79% (active). The growth in assay [7] is -73.7% (active); in [8], -100% (active); in assay [9], -75.6% (active); in [10], -39% (active); in assay [11], -6.56% (active); in assay [12], -51.4% (active). In addition, the growth in assay [13] was -80.4% (active); in assay [14] it was -19.1% (active); in assay [15] it was -80.3% (active); in assay [16] it was 1.51% (active); in [17], 146%; in assay [18], -3.97% (active). The growth in assay [19] is 1.15% (active).
For `CC(C)Sc1nc(NCCc2c[nH]c3ccccc23)c(C#N)c(-c2ccccc2)n1`, the growth in assay [1] is -19.9% (active); in assay [2], -30.6% (active); in assay [20] it was 60.6%; in assay [5], 12.6%; in assay [6], -6.58% (active); in assay [7] it was 79.4%. In addition, the growth is -68.7% (active) in assay [8]; 81.5% in [9]; 68.7% in [10]; 18% in [11]; 32.1% in assay [13]; 67.4% in [14]. In addition, the growth in assay [15] was 33%; in assay [16], 34.3%; in assay [17], 23.4%; in assay [18], 8.66% (active); in [19], 5.18% (active).
Consider `Cc1ccc([C@H]2C(C(=O)c3ccc(Cl)cc3)C3(N[C@@H]2c2ccccc2)C(=O)Nc2ccc(Cl)cc23)cc1` (stereo partly specified), for which the growth was 47.1% in [1]; 3.1% (active) in assay [2]; 66.2% in [3]; 47.9% in assay [4]; 14% in [5]; 77.9% in assay [6]. Besides, the growth in assay [7] was 33.8%; in assay [8] it was 39.8%; in assay [9], 69.4%; in assay [10], 49.9%; in assay [11], 59.8%; in assay [12], -1.19% (active). Besides, the growth in [13] was 31.2%; in assay [14], 65.7%; in [15] it was 38.7%; in assay [16], 39.1%; in [17] it was 94%; in [18], 66.3%. Besides, the growth in assay [19] was 3.24% (active).
With `CCN(CC)CCOc1ccc(Nc2ncc3cc(-c4ccc(O)c(C#N)c4)c(=O)n(C)c3n2)cc1`, the growth in assay [1] was 86.2%; in assay [2], -58.4% (active); in assay [3] it was 108%; in [4], -61.2% (active); in assay [5], 69.5%; in assay [6], 43.8%. Further, the growth in assay [7] is 92.1%; in assay [8], 47%; in assay [9], 79.8%; in [10] it was 105%; in assay [11], 139%; in assay [12], 69.5%. The growth in [13] was 67.6%; in [14], 96.8%; in [15], 40.1%; in assay [16] it was 45.9%; in assay [17] it was 113%; in assay [18], -25.5% (active). The growth in assay [19] was 3.63% (active).
